Experimental data published in the supplement of paper PMC13380429.

Experiments:
[1] = test system: Vero E6 infected with SARS-CoV-2; assay: morphology score (similarity to uninfected cells); higher = more like uninfected cells; conditions: 24 h
[2] = test system: Vero E6 infected with SARS-CoV-2; assay: SARS-CoV-2 infection rate relative to infected DMSO; higher = more infection, active = 60 or less; conditions: 24 h

Compound	morphology score [1]	SARS-CoV-2 infection rate [2]
CC(C)N(CCCCOCC(=O)NS(C)(=O)=O)c1cnc(-c2ccccc2)c(-c2ccccc2)n1 [selexipag] (10 µM)	-0.0772	116% (inactive)
CCOC(=O)[C@@H](C)Oc1cccc2c(=O)n(CC(=O)Nc3ccc4c(c3)OCCO4)ccc12 (10 µM)	-0.204	108% (inactive)
COC[C@H]1OC(=O)c2coc3c2[C@@]1(C)C1=C(C3=O)[C@@H]2CCC(=O)[C@@]2(C)C[C@H]1OC(C)=O [wortmannin] (0.833333 µM)	0.26	79.5% (inactive)
CC[C@@H](C)Nc1cc(C(=O)N[C@H]2C[C@H]3CC[C@@H](C2)N3c2ccc(C(=O)C3CC3)cn2)c(C)cc1C(N)=O (10 µM)	0.188	98.5% (inactive)
N=C(N)NCCC[C@@H](N)C(=O)N[C@@H](CCCNC(=N)N)C(=O)N1CCC[C@H]1C(=O)N1C[C@H](O)C[C@H]1C(=O)NCC(=O)N[C@@H](Cc1cccs1)C(=O)N[C@@H](CO)C(=O)N1Cc2ccccc2C[C@@H]1C(=O)N1[C@H](C(=O)N[C@@H](CCCNC(=N)N)C(=O)O)C[C@@H]2CCCC[C@@H]21 [icatibant-acetate] (10 µM)	0.105	102% (inactive)
CCCCCCCCCCC(=O)O[C@H]1CC[C@H]2[C@@H]3CCC4=CC(=O)CC[C@]4(C)[C@H]3CC[C@]12C [Testosterone (undecanoate)] (10 µM)	0.107	98.5% (inactive)
N=C(N)Nc1ccc(Cl)cc1 [4-chlorophenylguanidine] (10 µM)	-0.231	114% (inactive)
